The text below walks through data of PubChem BioAssay AID1347147 (National Center for Advancing Translational Sciences (NCATS), 2019).

Each structure is given as a SMILES string. Records with an inconclusive call do not appear. A call without a number means that no potency is given here. Calls of active or inactive are those of the source. Calls follow the shape of the dose curve; as a rule, active = well fitted inhibition curve with a large enough effect; inconclusive = small, poorly fitted or top-dose-only effect; inactive = no such curve, though single readings can be large or run the other way.
Potency is read from the fitted curve at half-maximal effect.

The target in the experiment is N-terminal Xaa-Pro-Lys N-methyltransferase 1 (Homo sapiens) (UniProt Q9BV86). Briefly: qHTS Assay for Inhibitors of N-terminal methyltransferase 1 (NTMT1): MTaseGlo Confirmatory Screen, Round 2. Particulars: NTMT1 enzyme, MTase-Glo SAH luminescence; series mostly up to 57.4 µM. The method, boiled down: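 Luminescent MTase-Glo readout of SAH formed in 30 min at RT by 125 nM NTMT1, 100 µM SAM and 1 µM SPKRIA substrate, after ~15 min compound preincubation. Percent inhibition versus no-enzyme and DMSO controls was Hill-fitted.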
Chain of N-terminal Xaa-Pro-Lys N-methyltransferase 1 (Homo sapiens) (Q9BV86 whole entry, looked up): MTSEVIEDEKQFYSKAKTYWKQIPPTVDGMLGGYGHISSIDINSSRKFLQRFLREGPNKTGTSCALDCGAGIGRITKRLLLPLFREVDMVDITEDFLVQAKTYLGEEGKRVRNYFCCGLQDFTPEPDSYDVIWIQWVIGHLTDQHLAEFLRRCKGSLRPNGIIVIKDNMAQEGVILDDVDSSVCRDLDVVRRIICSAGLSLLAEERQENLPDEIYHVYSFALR
For orientation: Quantitative high-throughput screening tests each substance at several concentrations.
In the case of `CC(C)COCC(CN(Cc1ccccc1)c1ccccc1)N1CCCC1` (stereo not drawn), the Potency entry is “inactive”.

As to `N#C/C(=C\c1ccc(O)c(O)c1)C(=O)NCCCNC(=O)/C(C#N)=C/c1ccc(O)c(O)c1`, the Potency is 7.94 µM (active).

As to `O=c1ccc2ccc(O)c(O)c2o1`, the Potency result was “inactive”.

For the molecule `Nc1nc(=S)c2ncn([C@@H]3O[C@H](CO)[C@@H](O)[C@H]3O)c2[nH]1`, the Potency result is “inactive”.

Regarding `COc1ccccc1N1CCN(CCN2C(=O)CC3(CCCC3)CC2=O)CC1`, the Potency result was “inactive”.

Turning to `COc1cc2c(NC3CCN(C(C)C)CC3)nc(N3CCC(F)(F)CC3)nc2cc1OCCCN1CCCCC1`, the Potency entry was “inactive”.

Turning to `OCC1OC(n2cnc3c(NO)ncnc32)C(O)C1O` (stereo not drawn), the Potency entry was “inactive”.

Turning to `Clc1nccc2c1ccc1ccccc12`, the Potency result is “inactive”.

In the case of `Nc1ccnc2c1ncn2[C@@H]1O[C@H](CO)[C@@H](O)[C@H]1O`, the Potency was 10 µM (active).

For the molecule `CN(C)CCCN1c2ccccc2Sc2ccccc21`, the Potency result was “inactive”.

As for `N=c1c[n+](N2CCOCC2)[n-]o1`, the Potency entry is “inactive”.

With `OCCN1CCN(CCCN2c3ccccc3Sc3ccc(Cl)cc32)CC1`, the Potency result was “inactive”.

As to `CN(C)c1ccc(/C=C2\C(=O)Nc3ccccc32)cc1`, the Potency result was “inactive”.

Consider `CN1Cc2sccc2C(c2ccc(O)c(O)c2)C1` (stereo not drawn), for which the Potency entry is “inactive”.

`CC(C)=CCNc1ncnc2c1ncn2[C@@H]1O[C@H](CO)[C@@H](O)[C@H]1O`: the Potency result was “inactive”.

Turning to `Cc1nnc(SCC2=C(C(=O)O)N3C(=O)[C@@H](NC(=O)Cn4cnnn4)[C@H]3SC2)s1`, the Potency result is “inactive”.

With `N[C@@H](Cc1c[nH]c2ccc(O)cc12)C(=O)O`, the Potency result is “inactive”.

With `CNCCc1cnc(CCC(c2ccccc2)c2ccccc2)[nH]1`, the Potency result was “inactive”.

For `O=Nc1ccc2oc(=O)ccc2c1`, the Potency entry is “inactive”.

Regarding `COc1cccc(OC)c1OCCNCC1CSc2ccccc2O1` (stereo not drawn), the Potency entry was “inactive”.

`CC(CN1c2ccccc2Sc2ccccc21)N(C)C` (stereo not drawn): the Potency entry is “inactive”.

Take `NC(Cc1c[nH]c2ccc(O)cc12)C(=O)O` (stereo not drawn): the Potency result is “inactive”.

For the molecule `CN(C)C(=O)/N=N/C(=O)N(C)C`, the Potency entry was “inactive”.

`N#C/C(=C\c1ccc(O)c(O)c1)C(=O)c1ccc(O)c(O)c1`: the Potency result is “inactive”.

Turning to `CNC(=O)c1cnn(-c2nc(N)c3ncn([C@@H]4O[C@H](CO)[C@@H](O)[C@H]4O)c3n2)c1`, the Potency result was “inactive”.

Regarding `NS(=O)(=O)c1cccc2c1c([N+](=O)[O-])cc1nc(O)c(O)nc12`, the Potency entry was “inactive”.

Consider `CCN(CC)C(C)CN1c2ccccc2Sc2ccccc21` (stereo not drawn), for which the Potency entry is “inactive”.

Consider `O=C(N[C@@H](Cc1ccccc1)C(=O)CCl)OCc1ccccc1`, for which the Potency entry is “inactive”.

Turning to `NCCc1ccc(O)c(O)c1`, the Potency entry was “inactive”.

Turning to `Nc1nc(Cl)nc2c1ncn2[C@@H]1O[C@H](CO)[C@@H](O)[C@H]1O`, the Potency entry is “inactive”.

On to `O=C1NC(=O)C(c2ccccc2[N+](=O)[O-])=C1Nc1ccc(O)c(Cl)c1`, for which the Potency entry was “inactive”.

Take `CSc1nc(N)c2ncn([C@@H]3O[C@H](COP(=O)(O)OP(=O)(O)OP(=O)(O)O)[C@@H](O)[C@H]3O)c2n1`: the Potency entry was “inactive”.

Turning to `Cc1ccccc1CNc1ncnc2c1ncn2[C@@H]1O[C@H](CO)[C@@H](O)[C@H]1O`, the Potency result was “inactive”.

Consider `CSc1ccc(C(=O)c2[nH]c(=O)[nH]c2C)cc1`, for which the Potency result was “inactive”.

Consider `Nc1ncnc2c1ncn2[C@H]1O[C@@H](CNS(=O)(=O)NC(=O)c2cccc(-c3noc(-c4ccccc4F)n3)c2)[C@H](O)[C@@H]1O`, for which the Potency is 2 µM (active).

In the case of `C[C@H](NC(=O)/C(C#N)=C/c1ccc(O)c(O)c1)c1ccccc1`, the Potency entry is “inactive”.

On to `Nc1ccc(CCNc2ncnc3c2ncn3C2OC(CO)C(O)C2O)cc1` (stereo not drawn), for which the Potency entry was “inactive”.

Turning to `C/C(=C\CNc1ncnc2c1ncn2[C@@H]1O[C@H](CO)[C@@H](O)[C@H]1O)CO`, the Potency entry was “inactive”.
